According to PubChem BioAssay (Tox21):
“And” between values parts separate entries of the source, which are not always exact repeats. Equal entries are not always repeated. Records with an inconclusive call do not appear. Where a call stands in place of a potency, no number is given. Where a structure was tested more than once in an assay, its records may differ in their call. The source made the active and inactive calls. Unless noted, the call rests on the fitted dose curve; in most records, active means well fitted curve in the direction sought with a large enough effect in the repeat runs; inconclusive means weak or mixed curves; inactive means no such curve, though single readings can be large; an effect the other way counts as inactive or inconclusive.

Tests used:
[1] = qHTS assay to test for compound auto fluorescence at 535 nm (green) in HEK293 cells (AID 720680)
[2] = qHTS assay to test for compound auto fluorescence at 460 nm (blue) in HEK293 cell free culture (AID 720681)
Outline: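 Compounds were added to cell-free DMEM with 10% FBS and fluorescence read directly. The blue channel used 405 nm excitation and 460 nm emission, with triamterene as the reference fluorophore.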

[3] = qHTS assay to test for compound auto fluorescence at 535 nm (green) in HEK293 cell free culture (AID 720682)
Outline: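 Green-channel intensity (Ex/Em 485/535 nm) was recorded from compound-treated wells containing only DMEM with 10% FBS. Fluorescein provided the equivalency standard.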

[4] = qHTS assay to test for compound auto fluorescence at 590 nm (red) in HepG2 cell free culture (AID 720684)
Outline: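 Rose Bengal sodium served as the reference for red signal. Test compounds were dispensed into serum-containing MEM (10% FBS) without cells, and plates were read at 540/590 nm.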

[5] = qHTS assay to test for compound auto fluorescence at 460 nm (blue) in HepG2 cell free culture (AID 720685)
Outline: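 Cell-free plates of MEM plus 10% FBS received 23 nL compound or DMSO vehicle; blue-channel (405/460 nm) intensity scored against triamterene as reference fluorophore.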

[6] = qHTS assay to test for compound auto fluorescence at 460 nm (blue) in HepG2 cells (AID 720687)
Outline: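 HepG2 cells in MEM with 10% FBS, attached overnight at 37 C, were exposed to compound or DMSO for 1 hr at 37 C, 5% CO2. Blue fluorescence was read at 405/460 nm, with triamterene as reference fluorophore.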

[7] = target: Glucocorticoid receptor (Homo sapiens) (UniProt P04150); assay: qHTS assay to identify small molecule agonists of the glucocorticoid receptor (GR) signaling pathway (AID 720691; active means well fitted activation curve with a large enough effect in the signal ratio in the repeat runs, not every such curve was filed as active; the % refers to the signal ratio)
Outline: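 HeLa GR-bla reporter line; cells pre-incubated 4 h, compound in DMSO 18 h at 37 C; LiveBLAzer B/G FRET substrate 2 h RT; fluorescence intensity read-out.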

[8] = qHTS assay to identify small molecule antagonists of the glucocorticoid receptor (GR) signaling pathway - cell viability counter screen (AID 720693); further: nearly all actives have a fitted effect of over 55% in size
[9] = qHTS assay for identifying genotoxic compounds that show differential cytotoxicity against isogenic chicken DT40 cell lines with known DNA damage response pathways - Rev3 mutant cell line (AID 743014); further: nearly all actives have a fitted effect of over 55% in size; further: potency means the concentration at half of the fitted maximal effect
[10] = qHTS assay for identifying genotoxic compounds that show differential cytotoxicity against isogenic chicken DT40 cell lines with known DNA damage response pathways - Rad54/Ku70 mutant cell line (AID 743015); further: nearly all actives have a fitted effect of over 60% in size
[11] = qHTS assay to identify small molecule antagonists of the androgen receptor (AR) signaling pathway - cell viability counter screen (AID 743033; further: nearly all actives have a fitted effect of over 45% in size)
[12] = qHTS assay to identify small molecule antagonists of the androgen receptor (AR) signaling pathway using the MDA cell line - cell viability counter screen (AID 743041; further: nearly all actives have a fitted effect of over 45% in size)
Outline: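 Cytotoxicity counter screen: MDA-kb2 AR-luc cells, compound + R1881, 16 h, 37C, 0% CO2; CellTiter-Fluor added at 15.5 h, fluorescence read after 30 min.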

[13] = target: Glucocorticoid receptor (Homo sapiens) (UniProt P04150); assay: qHTS assay to identify small molecule antagonists of the glucocorticoid receptor (GR) signaling pathway (AID 720692; active means well fitted inhibition curve with a large enough effect in the signal ratio in the repeat runs, not every such curve was filed as active; the % refers to the signal ratio)
Outline: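 Read-out: beta-lactamase FRET substrate fluorescence, 2 h at room temperature, in HeLa cells stably carrying a GRE-driven bla reporter. Compounds were co-incubated with 5 nM dexamethasone agonist (final) for 18 h at 37 C.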

[14] = qHTS assay to test for compound auto fluorescence at 535 nm (green) in HepG2 cell free culture (AID 720686)
[15] = qHTS assay for identifying genotoxic compounds that show differential cytotoxicity against isogenic chicken DT40 cell lines with known DNA damage response pathways - wild type cell line (AID 743012); further: nearly all actives have a fitted effect of over 60% in size
Outline: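 CellTiter-Glo luminescence readout of viability in wild type DT40 cells after 40 h compound exposure at 37 C/5% CO2; 300 cells/well; reagent incubated 30 min at room temperature before reading.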

Chain of Glucocorticoid receptor (Homo sapiens) (P04150 whole entry, looked up): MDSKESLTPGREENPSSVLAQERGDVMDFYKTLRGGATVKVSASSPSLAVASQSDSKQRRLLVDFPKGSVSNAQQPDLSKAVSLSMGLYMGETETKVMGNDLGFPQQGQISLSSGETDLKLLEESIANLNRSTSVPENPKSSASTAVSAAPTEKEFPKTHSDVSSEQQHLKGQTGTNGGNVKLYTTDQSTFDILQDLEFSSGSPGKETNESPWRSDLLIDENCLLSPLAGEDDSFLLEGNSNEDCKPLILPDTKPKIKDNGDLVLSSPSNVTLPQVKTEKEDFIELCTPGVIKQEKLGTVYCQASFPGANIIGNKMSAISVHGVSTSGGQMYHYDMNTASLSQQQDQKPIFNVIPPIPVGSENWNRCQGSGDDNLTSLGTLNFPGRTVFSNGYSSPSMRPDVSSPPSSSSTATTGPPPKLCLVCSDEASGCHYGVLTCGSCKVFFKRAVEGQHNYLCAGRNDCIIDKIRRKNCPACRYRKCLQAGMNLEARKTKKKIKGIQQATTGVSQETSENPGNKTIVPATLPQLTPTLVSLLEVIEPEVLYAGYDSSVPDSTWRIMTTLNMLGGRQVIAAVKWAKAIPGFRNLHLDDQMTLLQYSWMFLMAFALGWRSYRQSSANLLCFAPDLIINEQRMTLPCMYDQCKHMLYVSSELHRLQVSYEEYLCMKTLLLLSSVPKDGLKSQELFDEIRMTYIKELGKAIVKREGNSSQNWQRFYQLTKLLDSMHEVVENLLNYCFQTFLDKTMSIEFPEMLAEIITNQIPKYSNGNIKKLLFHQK

Compound	outcome [1]	Potency [2]	outcome [3]	outcome [4]	Potency [5]	Potency [6]	outcome [7]	Potency [8]	Potency [9]	Potency [10]	Potency [11]	Potency [12]	Potency [13]	outcome [14]	Potency [15]
Brc1ccc(Oc2ccc(Br)cc2)cc1	inactive	inactive	inactive	inactive	inactive	inactive	inactive	inactive	inactive	inactive	inactive	inactive	–	–	–
O=C(O)Cc1c[nH]c2ccccc12	inactive	inactive	inactive	inactive	–	inactive	inactive	inactive	inactive	inactive	inactive	inactive	inactive	–	–
OCCOCCOCCOCCOCCO	inactive	inactive	inactive	inactive	inactive	inactive	–	inactive	inactive and 24.3 µM (active)	inactive	inactive	inactive	–	inactive	inactive
CC(O)CNCC(C)O (stereo not drawn)	inactive	inactive	inactive	inactive	inactive	inactive	–	inactive	inactive	inactive	inactive	inactive	–	inactive	inactive
Nc1cccc(N)n1	inactive	inactive	inactive	inactive	inactive	–	inactive	inactive	inactive	inactive	inactive	inactive	–	inactive	–
COc1c(Cl)ccc(Cl)c1C(=O)O	inactive	inactive	inactive	inactive	inactive	inactive	–	inactive	inactive	inactive	inactive	inactive	–	–	inactive
C1CCCNCC1	inactive	inactive	inactive	inactive	–	inactive	inactive	inactive	inactive	inactive	inactive	inactive	–	–	inactive
OB(O)O	inactive	inactive	inactive	inactive	inactive	inactive	inactive	inactive	inactive	inactive	inactive	inactive	inactive	–	inactive
Cc1ccc(Cl)cc1	inactive	inactive	inactive	inactive	–	inactive	inactive	inactive	inactive	inactive	inactive	inactive	inactive	–	inactive
COc1ccc([C@@H]2CC(=O)c3c(O)cc(O[C@@H]4O[C@H](CO[C@@H]5O[C@@H](C)[C@H](O)[C@@H](O)[C@H]5O)[C@@H](O)[C@H](O)[C@H]4O)cc3O2)cc1OC	inactive	inactive	inactive	inactive	–	inactive	–	inactive	inactive	inactive	inactive	inactive	–	–	inactive
CC(C)c1ccc(C(C)C)cc1	inactive	inactive	inactive	inactive	inactive	inactive	inactive	inactive	inactive	inactive	inactive	inactive	inactive	–	inactive
